In ChEMBL document CHEMBL3988442, “University of Dundee, Small-Polar-MMV Screening Library” (2021):

target: AMP-activated protein kinase, AMPK (Homo sapiens) (UniProt P54646+O43741+P54619+Q9UGJ0+Q9Y478+Q13131+Q9UGI9); experiment: AMP-dependent Kinase enzyme assay. An in vitro enzyme assay that detects ADP turnover that is directly proportional to AMPK activity. This uses naive AMPK that is activated during the assay with MK-8722; format: functional; set-up: scale not given: direction of the effect not stated beside the values; settings: 30 µM

Point of comparison: `Cc1noc(C)c1C(=O)N(C)C(C)c1ccncc1` (stereo not given), Percent Effect -0.736%. Against it:
- COc1cc2ncn(Cc3ncc[nH]3)c(=O)c2cc1OC — lower, -1.8%
- CC(=O)N1CCc2c(nc(N(C)C)nc2NCCCn2ccnc2C)C1 — higher, 7.72%
- COCCOCC(=O)Nc1nc2c(OC)cc(F)cc2s1 — higher, 3.08%
- COc1c(C2CCCN2C(=O)c2ccc(C(N)=O)s2)c(C)nn1C (stereo not given) — lower, -4.26%
- Cc1nccn1CCCN1CCCC(c2nccn2CC2CCC2)C1 (stereo not given) — higher, 1.25%
- CC(C)[C@H](N)C(=O)N1CCCC(C2=Nc3ccccc3S(=O)(=O)N2)C1 (stereo not given in full) — higher, 7.27%
- O=C(NCC[S+]([O-])Cc1ccccc1)c1ccc2[nH]c(=O)[nH]c2c1 (stereo not given) — higher, 13.6%
- COC1CCN(c2ccc(F)cc2CN(C)CC(N)=O)CC1 — higher, 5.84%
- CCc1nc2n(n1)CC(NCc1cc3ccccc3o1)CC2 (stereo not given) — lower, -3.35%
- O=C1CC2(CCCC2)CC(=O)N1CCn1cnnc1 — higher, 5.88%
- CCCc1ccc(CN2CCC3(CCC(=O)N(CCCOC)C3)CC2)o1 — higher, 4.14%
- Cn1ccnc1C(O)c1ccccc1N1CCN(CC2CCCC2)CC1 (stereo not given) — higher, 16.2%
- Cc1nn(-c2ccccc2)c2nc(C(C)(C)CN3CCN(C)CC3)[nH]c12 — higher, 9.98%
- CCNC(=O)C1CCN(Cc2ccc(C(=O)Nc3cnns3)cc2)C1 (stereo not given) — higher, 1.07%
- CCS(=O)(=O)N1CCCN(CCCOC)CC1 — higher, 19%
- Cc1nn(C)c(C)c1S(=O)(=O)NCC1(C(N)=O)CCOCC1 — higher, 0.589%
- O=C(O)c1cnc(OCC2CC2)c(Cl)c1 — lower, -1.49%
- O=C(C1CCCO1)N1CCC(n2cc(-c3ccc(F)cc3)nn2)CC1 (stereo not given) — higher, 3.48%
- CCOC(=O)CC1CCCCN1C(=O)c1cccc2ccnn12 (stereo not given) — lower, -6.64%
